# Sm TGR block: blocks Schistosoma mansoni thioredoxin glutathione reductase; Q962Y6; purified TGR, DTNB reduction, TNB absorbance 405 nm; Potency, µM (highest dose often 114 µM), for the others: at the top dose activity change, negative = inhibition, hits mostly inhibitors; 3% of 360,000 active; AID 485364; also: potency is read from the fitted curve at half-maximal effect; % is scaled to controls: 0 for no effect and ±100 for the full control effect; nearly all actives have a fitted effect of over 60% in size
#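 First, TGR (20 nM dispensed) and NADPH were mixed with compound. Second, a 15 min room-temperature incubation followed. Third, further NADPH and then DTNB were added to start the reaction. Finally, TNB absorbance was monitored kinetically.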
# Pf growth 48h: P. falciparum growth inhibition at 48 hours (one generation); P. falciparum luciferase growth in erythrocytes, 48 h; Potency, µM (highest dose often 28.7 µM), without a hit: at the top dose activity change, negative = inhibition, usual class: inhibitors; 5.9% of 310,000 active; AID 504832; also: potency is read from the fitted curve at half-maximal effect; % is scaled to controls: 0 for no effect and ±100 for the full control effect
#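 Cell-based growth assay: transgenic P. falciparum expressing firefly luciferase, cultured in red cells within RPMI 1640 containing 0.5% w/v Albumax, 24 mM bicarbonate and gentamycin. A drop in luciferase activity indicates inhibition.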
# Shiga toxin inh: blocks Shiga toxin action in Vero cells; 9.2% of 290,000 active; inhibition, % at 38.7 µM; Vero cells, Shiga toxin protein synthesis inhibition reporter; in the data active = inhibition mostly above about 28%, no sharp cut-off; inactive = mostly below about 43%; also: 0% is about no effect
# Pf growth 96h: inhibits malaria parasite growth, 96 h | P. falciparum luciferase reporter growth, 96 h | 6.9% of 320,000 active | Potency, µM (highest dose often 28.7 µM), for inactives: at the top dose activity change, negative = inhibition, hits mostly inhibitors; also: potency is read from the fitted curve at half-maximal effect; % is scaled to controls: 0 for no effect and ±100 for the full control effect
#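 P. falciparum expressing integrated firefly luciferase grown in erythrocytes (2% hematocrit, 0.05% parasitemia final) with compounds for 96 hours at 37 C, 5% CO2. Growth inhibition read as loss of luminescence after adding luciferase detection reagent.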
# Cycloheximide cs: counter-screen hit for Shiga toxin inhibitors, cycloheximide. cell reporter, cycloheximide protein synthesis inhibition counterscreen. max response, %. 12% of 300,000 active. AID 2314; in the data active = max response mostly above about 13%, no sharp cut-off; inactive = mostly below about 14%; also: read at 38.3 µM for the half of the compounds with a filed dose; 0% is about no effect
# NS1 inh: inhibitors of influenza NS1 protein function. 0.4% of 270,000 active. Potency, µM (doses to about 46.1 µM), for inactives: at the highest dose activity, positive = more growth. AID 2326; calls by dose curve; also: potency is read from the fitted curve at half-maximal effect; actives are rising curves; nearly all actives have a fitted effect of over 50% in size
#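 A cell-based growth assay was used: compounds that relieve NS1-induced slow growth of budding yeast raise OD600. Assay medium was yeast nitrogen base with ammonium sulphate and -URA supplement, pH 6.0, with 2% galactose.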
# Numbers without * were called inactive; u = inconclusive; x = not tested or not shown. In the library only some 21% were active in any assay of this set; here they are far more common. Unless noted, calls follow the shape of the dose curve; as a rule, active = well fitted curve in the direction sought with a large enough effect; inconclusive = small, poorly fitted or top-dose-only effect, or another doubt; inactive = no such curve, though single readings can be large; an effect the other way counts as inactive or inconclusive.
SMILES,Sm TGR block,Pf growth 48h,Shiga toxin inh,Pf growth 96h,Cycloheximide cs,NS1 inh
Cc1cc(-c2ccccc2)cc(-c2ccccc2)[n+]1C,-1%,10µM*,-12,0.93µM*,-1,x
O=C(COC(=O)c1cc(-c2cccs2)nc2ccccc12)c1ccc(Br)cc1,0%,x,x,x,x,x
Cc1cc(OCC(=O)N2CCCN(C)CC2)ccc1Cl,4%,7%,-16,7%,16*,6%
NS(=O)(=O)c1ccc(O)c(NC(=O)c2ccc([N+](=O)[O-])o2)c1,u,7.4µM*,-6,10µM*,2,-1%
CC(C)c1cc(N2CCOCC2)n2ncc(-c3ccccc3)c2n1,0%,-13%,16,-8%,13,-3%
O=C(COC(=O)CCNS(=O)(=O)c1ccc(Cl)cc1)NCc1ccco1,u,12%,-6,2.1µM*,-2,1%
C/C(=N\OCC(=O)NCC(F)(F)F)c1cc2ccccc2o1,8%,89%,71*,56%,53*,1%
Cn1c(=O)oc2cc(S(=O)(=O)CCC(=O)NCc3ccccc3)ccc21,9%,x,x,x,x,x
CCN(CC)CCN1C(=O)C(=O)/C(=C(/O)c2ccc(OCC(C)C)cc2)C1c1ccncc1 (centres undefined),-6%,-12%,18,28%,7,-14%
O=C([O-])c1ccc(-[n+]2c(-c3ccccc3)cc(-c3ccccc3)cc2-c2ccccc2)cc1,-5%,u,x,u,x,x
COc1cc(C)cc2c(-c3c(O)cc(O)c4c3C[C@H](C)N[C@@H]4C)cc(-c3cc(-c4c(O)cc(O)c5c4C[C@H](C)N[C@@H]5C)c4cc(C)cc(OC)c4c3O)c(O)c12,x,x,x,x,x,7.9µM*
COC(=O)C1=C(c2ccc(C(C)=O)cc2)C[C@@H]2CC[C@H]1N2C(=O)N1CCC(C)CC1,-26%,13µM*,x,-9%,x,x
CC(=O)Nc1sc(C)c(C)c1C(=O)OCCOc1ccccc1,-4%,88%,113*,90%,48*,-10%
CCc1ccccc1NC(=O)CN1C(=O)COc2ccc(S(=O)(=O)N3CCCCCC3)cc21,8%,x,x,x,x,x
O=[N+]([O-])c1cccc(NN=Nc2ccccc2)c1,9%,116%,40*,u,29*,9%
Cc1nc2cc(-c3ccccc3)nn2c(N)c1-c1ccccc1,-2%,171%,x,399%,x,x
Cc1ccc(Cl)cc1NC(=O)C1CCN(S(=O)(=O)c2cccc3nonc23)CC1,4%,x,x,x,x,x
Cc1cc(C(=O)Nc2cccc3ccccc23)n(-c2ccccc2)n1,-5%,-13%,22,3.3µM*,8,x
O=C(C1=C[C@@H](c2ccc(C(F)(F)F)cc2)C[C@@H](OCCCCO)O1)N1CCN(Cc2ccccc2)CC1,u,u,-10,u,-2,-4%
Cc1cc(C)nc(-n2ncc3c2CC(c2ccccc2C)CC3=O)n1 (centres undefined),0%,u,-12,5.2µM*,-4,5%
CCOc1ccc(-c2cc(C)[n+](CCO)c(-c3ccc(OCC)cc3)c2)cc1,2%,u,-7,u,-4,x
Cc1ccc2c(=O)c(C(=O)c3cccc(Cl)c3)cn(CC(=O)Nc3ccc4c(c3)OCCO4)c2n1,3%,x,x,x,x,x
COc1ccc(-n2cnc3cc(C(=O)N4CCC5(CC4)OCCO5)ccc32)cc1,0%,u,18,u,2,x
Cc1ccc(NC(=O)CCNS(=O)(=O)c2ccc3c(c2)CCC(=O)N3)c(Br)c1,-8%,-5%,-10,2%,-4,3%
